The source made the active and inactive calls.
test system: not listed separately; test: blood-stage malaria parasite viability loss – strain 3D7, DAPI fluorescence, 100 nL, primary screen (AID 1184);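 further: parasites grown inside human red blood cells in medium with human serum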; conditions: P. falciparum 3D7 growth, 3 d, higher = more signal

**Q.** With `COCCOC(=O)N1C(=O)[C@@]2(c3cc(C#CCC(C(=O)OC)C(=O)OC)ccc31)[C@H](C(=O)Nc1nc3ccccc3s1)[C@H]1C(=O)O[C@H](c3ccccc3)[C@H](c3ccccc3)N1[C@@H]2c1ccc(OCCO)cc1` as the compound, how does the z-score read?
**A.** Its z-score is -1.85.

**Q.** For `O=C(NC1CC1)[C@@H]1c2ccccc2C(=O)N(Cc2cc(C(F)(F)F)cc(C(F)(F)F)c2)[C@H]1c1ccc(CO)cc1`, which z-score is on record?
**A.** The z-score was -1.54.

**Q.** For `CC(C)C[C@@H]1NC(=O)[C@@H]2C[C@H](C(=O)NCCCCCCNC(=O)CS)[C@H](c3cccc(OCCO)c3)N2C1=O`, which z-score is on record?
**A.** Its z-score is -0.0654.

**Q.** For `O=C1N(Cc2ccccc2)c2ccccc2C[C@@]12COC(c1ccc(OCCCO)cc1)=N2`, which z-score is on record?
**A.** The z-score was -2.23.

**Q.** For `CC(C)C(=C=CC[C@H](O)c1ccccc1OCCO)C[C@H](O)c1cc(Cl)cc(Cl)c1O`, which z-score is on record?
**A.** Its z-score is -1.

**Q.** With `CCCC#C[Si](O[C@H](CC)c1cn(Cc2ccccc2)nn1)(C(C)C)C(C)C` as the compound, how does the z-score read?
**A.** The z-score was 0.0331.

**Q.** With `OCCCC1=CC(c2ccc(CN3CCCC3)cc2)N(Cc2cccc(OC(F)(F)F)c2)CC1` (stereo not drawn) as the compound, how does the z-score read?
**A.** Its z-score is -2.86.

molecular target: Homeobox protein Hox-A13 (Mus musculus) (UniProt Q62424); test: disruptors of Hoxa13 oligonucleotide interaction – biochemical, fluorescence polarization, labeled oligonucleotide, primary screen (AID 1185); conditions: Hoxa13:DNA binding, 15 min, higher = more signal, called active from +8 up or from −8 down
Sequence (Q62424 whole entry, looked up): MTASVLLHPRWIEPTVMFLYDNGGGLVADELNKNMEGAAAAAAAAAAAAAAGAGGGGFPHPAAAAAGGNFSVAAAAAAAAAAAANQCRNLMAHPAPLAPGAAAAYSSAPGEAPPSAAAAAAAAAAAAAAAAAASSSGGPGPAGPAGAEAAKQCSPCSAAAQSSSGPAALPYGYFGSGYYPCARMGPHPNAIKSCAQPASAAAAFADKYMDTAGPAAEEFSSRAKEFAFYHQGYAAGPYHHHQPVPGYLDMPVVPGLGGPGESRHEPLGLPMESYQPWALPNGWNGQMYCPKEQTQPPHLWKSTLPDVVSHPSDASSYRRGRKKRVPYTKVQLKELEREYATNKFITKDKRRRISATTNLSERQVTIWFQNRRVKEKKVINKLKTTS

**Q.** For `CC(=O)OCC1C2CC[C@H]3C(OCc4ccc(F)cc4C(F)(F)F)OC[C@]4(C)[C@H]3C2=C(CN4C(=O)OC(C)(C)C)[C@H](C)C1COC(C)=O` (stereo partly drawn), which z-score is on record?
**A.** The z-score was -3.13 (inactive).

**Q.** With `O=C1[C@H]2C=C(I)[C@H](C[C@@H]2c2ccccc2)[C@@]12CO2` as the compound, how does the z-score read?
**A.** The z-score was -1.96 (inactive).

**Q.** Which z-score does the source give for `NC(=O)N1C(=O)C2C(C1=O)C1C=C(CCCO)C2C(c2ccc(CN3CCCC3)cc2)N1Cc1sc2ccccc2c1Cl` (stereo not drawn) here?
**A.** Its z-score is -4.57 (inactive).

**Q.** With `CCCCC(=C=CC[C@H](O)c1ccc(CO)o1)CCO` as the compound, how does the z-score read?
**A.** The z-score was -4.55 (inactive).

**Q.** Which z-score does the source give for `O=C(NCC(O)CO)C1N=C(c2ccc(OCCCO)cc2)N(c2ccccc2)O1` (stereo not drawn) here?
**A.** The z-score was -2.55 (inactive).

**Q.** For `CCCCCC1=C2CNC(CC(C)C)(C(=O)OC)C=C2C(C)C1=O` (stereo not drawn), which z-score is on record?
**A.** The z-score was -8.08 (active).

**Q.** With `COc1ccc([Si](C)(C)[C@H]2[C@H](CC(=O)N3CCC[C@H]3CO)O[C@@]3(C(=O)N(Cc4ccc(N5CCCCC5=O)cc4)c4ccccc43)[C@@H]2C)cc1` as the compound, how does the z-score read?
**A.** Its z-score is -4.85 (inactive).

**Q.** With `CN(C)CCCCNC(=O)[C@H]1C[C@H]2C(=O)N3CCC[C@H]3C(=O)N2[C@H]1c1cccc(OCCO)c1` as the compound, how does the z-score read?
**A.** Its z-score is -3.86 (inactive).

**Q.** With `C=CCC(OC(C)=O)[C@@H]1[C@@H](N(Cc2ccc(-c3ccccc3)cc2)C(=O)c2cccc3ccccc23)c2cc(OCCCO)ccc2N1C(=O)Cc1ccc(OC)cc1` (stereo partly drawn) as the compound, how does the z-score read?
**A.** Its z-score is -1.88 (inactive).

**Q.** For `COc1ccc(C(=O)Nc2ccc3c(c2)[C@@]2(O[C@H](CCO)[C@@H]([Si](C)(C)c4ccc(OC)cc4)[C@@H]2C)C(=O)N3Cc2ccccc2)cc1`, which z-score is on record?
**A.** Its z-score is -1.54 (inactive).

**Q.** With `CCOC(=O)C1=CCC(c2cc3ccccc3[nH]2)N(CCN2CC(C(=O)OCC)=CCC2c2cc3ccccc3[nH]2)C1` (stereo not drawn) as the compound, how does the z-score read?
**A.** Its z-score is -3.81 (inactive).

**Q.** For `CCCC[C@H]1OB(O)C[C@H]2C1=C(COc1ccccc1)C[C@H]1C(=O)C=CC(=O)[C@H]12`, which z-score is on record?
**A.** The z-score was -5.45 (inactive).

**Q.** With `C=CCNC(=O)[C@H]1[C@@H]2C(=O)O[C@@H](c3ccccc3)[C@@H](c3ccccc3)N2[C@@H](c2ccc(OCCO)cc2)[C@]12C(=O)Nc1ccccc12` as the compound, how does the z-score read?
**A.** Its z-score is -5.26 (inactive).

**Q.** Which z-score does the source give for `O=C(NCc1ccccc1)[C@@H]1c2ccccc2C(=O)N(Cc2cc(C(F)(F)F)cc(C(F)(F)F)c2)[C@H]1c1ccc(CO)cc1` here?
**A.** Its z-score is -3.95 (inactive).

**Q.** With `CN1C(=O)C2C(C3CC3)C=C3CN(Cc4cccc(Cl)c4)[C@@H]([C@@H](O)Cc4ccccc4)C3C2C1=O` (stereo partly drawn) as the compound, how does the z-score read?
**A.** Its z-score is -4.6 (inactive).

**Q.** For `COc1ccc([Si](C)(C)[C@@H]2[C@@H](CC(=O)N3Cc4ccccc4C[C@H]3CO)O[C@]3(C(=O)N(Cc4cccc(N5CCOC5=O)c4)c4ccccc43)[C@H]2C)cc1`, which z-score is on record?
**A.** Its z-score is -2.49 (inactive).

**Q.** For `C=C(COC)/C(=C/C[C@@H](OC(C)=O)c1ccccc1OCCO)c1cnc2ccccc2c1`, which z-score is on record?
**A.** The z-score was -5.76 (inactive).

**Q.** Which z-score does the source give for `C=CCN1C(=O)[C@@]2(O[C@@H](CCn3cc([C@H](O)c4ccccc4)nn3)[C@H]([Si](C)(C)c3ccc(OC)cc3)[C@H]2C)c2cc(N3C(=O)c4cccc5cccc3c45)ccc21` here?
**A.** Its z-score is -3.29 (inactive).

**Q.** Which z-score does the source give for `COc1ccc(C(O)C2C=CC3C(=O)N(c4ccccc4)C(=O)C3N2Nc2ccc([N+](=O)[O-])cc2)c2ccccc12` (stereo not drawn) here?
**A.** The z-score was -0.935 (inactive).

**Q.** For `C=C(CCCC)/C(=C/C[C@H](OC(=O)c1ccncc1)c1ccc(OCCO)cc1)c1cnc2ccccc2c1`, which z-score is on record?
**A.** Its z-score is -2.83 (inactive).

**Q.** With `CO[C@H]1O[C@H](CO)[C@@H](OC(=O)Nc2ccc3c(c2)OCO3)[C@H](OC(=O)Nc2ccccc2-c2ccccc2)[C@H]1OC(=O)Nc1ccccc1-c1ccccc1` as the compound, how does the z-score read?
**A.** Its z-score is -3.15 (inactive).

Source: PubChem BioAssay
